Compounds with a hit are over-represented: about 19% of the library has one in this group of screens.
IL-1B inflam inh = inhibitors of inflammasome signaling (IL-1 beta secretion); AID 743279; 360,000 tested, 4.7% active; THP-1 LPS/ATP IL-1B secretion, AlphaLISA, 16 h; stronger effect = lower value; activity change, % at 57.5 µM; in the data active = activity change below about -50%; inconclusive = mostly about -30% to -49%
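THP-1 cells pretreated 1 hr with compounds (up to 57.5 uM final), then stimulated with LPS (250 ng/mL final) plus ATP (1.25 mM final); secreted IL-1B measured by AlphaLISA after 16 hr, decreased signal indicating inhibition.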
HT1080 IDH1KD tx = HT-1080 IDH1 knockdown cell toxicity (counter line) | HT-1080 IDH1 knockdown viability, ATP luminescence, 48 h | Potency, µM (doses to about 46.1 µM), usual class: cytotoxic | 360,000 tested, 2% active
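In this qHTS, HT-1080 cells depleted of IDH1 are exposed for 48 h at 37 °C to compound titrations. Toxicity is scored from CellTiter-Glo luminescence, with DMSO as full viability and medium alone as none.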
TDP1 cell noCPT = qHTS for Inhibitors of human tyrosyl-DNA phosphodiesterase 1 (TDP1): qHTS in cells in absence of CPT; DT40 Tdp1-/- hTDP1 cells, no CPT, ATP luminescence, 48 h; Potency, µM (titrated, usually from 46.2 µM), most hits filed as inhibitors; 420,000 tested, 15% active; AID 686978, 2013; also: nearly all actives have a fitted effect of over 55% in size
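Camptothecin absent (DMSO only). Human TDP1-complemented DT40 knockout cells, 400 cells/well, 37 °C for minimum 48 hr; ATP measured via CellTiter-Glo, 30 min dark incubation, luminescence.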
ELG1 DNA repair = ELG1-dependent DNA repair inhibition | HEK293T ELG1-luciferase reporter, luminescence, 16 h; DNA damage induced by 5-fluorouridine | Potency, µM (series often up to 46.1 µM), hits mostly inhibitors | 330,000 tested, 2.3% active | AID 504467; also: nearly all actives have a fitted effect of over 55% in size
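Step one: seed 2,000 cells per well. Step two: pin-transfer compound or DMSO alongside 5-fluorouridine. Step three: incubate 16 hr, 37 °C, 5% CO2. Step four: add ONE-Glo, wait 30 min, read luminescence.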
TDP1 cell CPT = growth inhibition of DT40 Tdp1-/-;hTDP1 cells with camptothecin (screen for TDP1 inhibitors) | chicken DT40 Tdp1-/-;hTDP1 cells + 20 nM CPT, ATP luminescence, 48 h | Potency, µM (highest dose often 46.2 µM), usual class: inhibitors | 420,000 tested, 12% active | AID 686979; also: nearly all actives have a fitted effect of over 55% in size
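Chicken DT40 Tdp1-/- cells stably complemented with human TDP1 were seeded at 400 cells/well in medium containing 20 nM camptothecin, exposed to pin-transferred compounds, and grown at 37 °C for at least 48 hr. Viability was read as ATP luminescence.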
HT1080NT lethal = kills 2HG-producing HT-1080-NT fibrosarcoma cells; HT-1080-NT fibrosarcoma viability, CellTiter-Glo ATP luminescence, 48 h; Potency, µM (highest dose often 46.1 µM), usual class: cytotoxic; 360,000 tested, 1.6% active; AID 686970;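 also: NT is the 2HG producing partner of a matched IDH1 knockdown line; nearly all actives have a fitted effect of over 55% in size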
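Fibrosarcoma NT cells, 750 per well in 5% FBS RPMI, were exposed to compound for 48 hours. Viability: CellTiter-Glo luminescence.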
Numbers stand for hits; 0 = inactive; ? = inconclusive; - = no result shown. Unless noted, calls follow the shape of the dose curve; as a rule, active = well fitted curve in the direction sought with a large enough effect; inconclusive = small, poorly fitted or top-dose-only effect, or another doubt; inactive = no such curve, though single readings can be large; an effect the other way counts as inactive or inconclusive.

SMILES	IL-1B inflam inh	HT1080 IDH1KD tx	TDP1 cell noCPT	ELG1 DNA repair	TDP1 cell CPT	HT1080NT lethal
COC(=O)[C@@]12CCCCN1[C@H](c1ccc(-c3ccc4c(c3)OCO4)cc1)[C@H]1C(=O)N(C)C(=O)[C@H]12	0	0	23.1µM	?	13µM	0
COCCN(C(=S)Nc1c(C)cc(C)cc1C)C(C)c1cccs1 (stereo not given)	0	0	29µM	0	?	0
COc1ccc(Cc2nc3ccc(C(=O)NCc4cc(Br)ccc4OC)cc3o2)cc1	-	-	0	-	?	-
Cc1cn2c(=O)c(C(=O)NCc3ccc4c(c3)OCO4)cnc2s1	0	0	0	0	0	?
NC(=NCCc1c[nH]c2ccccc12)NC(=O)c1ccc(F)cc1	-63	?	?	0	0	0
COc1ccc(-c2nc3ccccn3c2NCc2ccc3c(c2)OCO3)cc1	0	0	?	?	0	0
O=C(CCC1N=C2c3ccccc3N=C(SCc3ccc(Cl)cc3)N2C1=O)N1CCN(c2ccccc2)CC1 (stereo not given)	-	-	21µM	-	16µM	-
CCCOc1cccn2c(N(C=O)Cc3ccc(OC)cc3)c(CC)nc12	0	0	?	-	16.4µM	0
Cc1cccc(C(=O)NCC(=O)Nc2ccncc2)c1	0	0	?	0	0	0
CN(C)CCNC(=O)Cn1nc(N2CCN(c3ccccc3)CC2)ccc1=O	-	-	0	-	0	-
COc1ccc(OC)c(NC(=O)CCC(=O)Nc2nnc(C(C)C)s2)c1	0	0	0	0	0	0
COCCN(C(=S)Nc1ccc(Cl)cc1OC)C1CCN(C(C)=O)CC1	0	0	0	0	?	0
O=C(CCNC(=O)c1ccccc1Cl)Nc1ccc2c(c1)OCCO2	0	0	0	-	0	0
Cc1cc(NS(=O)(=O)c2ccc(NC(=O)CSc3nc4ncc(Br)cc4[nH]3)cc2)nc(C)n1	0	0	0	?	0	0
CC1COc2ccccc2N1C(=O)c1ccccc1Cl (stereo not given)	0	0	?	0	0	0
COc1cccc(-c2cc(C(F)(F)F)nc(-n3cc(C)cn3)n2)c1	?	0	16.4µM	?	14.6µM	0
Cc1cccc(N2CCN(C(=O)c3cc(=O)[nH]c4ccccc34)CC2)c1C	0	0	0	?	?	0
CSc1ccc(/C=C/c2nc3ccccc3n2S(=O)(=O)c2ccc(Br)cc2)cc1	-	-	10µM	-	15µM	-
CCOc1ccc(NC(=O)c2cccc(N3CCCS3(=O)=O)c2)cc1	-	-	0	-	0	-

Bioassay records deposited in PubChem BioAssay by National Center for Advancing Translational Sciences (NCATS).
